A selection: hits, their analogues and other compounds. The true share with any hit is near 7.9%.
HCV inhibitor = blocks hepatitis C virus. Huh7.5.1 HCVcc-Cre infection, luciferase reporter, 44 h. Potency, µM (titrated, usually from 41.8 µM), without a hit: top-dose activity change, negative = inhibition, most hits filed as inhibitors. hit rate 3.4% among 340,000; active = well fitted inhibition curve with a large enough effect; inconclusive = small, poorly fitted or top-dose-only effect, or another doubt; inactive = no such curve, though single readings can be large or run the other way; note: potency is the fitted concentration of half-maximal effect
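HCVcc-Cre virus at an moi near 0.5 was added right after compound to cells cultured 4 h from seeding (1,000 cells/well). Luciferase activity was determined 44 h later, 15 min after substrate addition at RT.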
Lassa entry inh = Lassa virus entry inhibition | Lassa virus pseudotype entry inhibition, cell reporter | AID 540256 | hit rate 1.2% among 300,000 | Potency, µM (series often up to 37.9 µM), without a hit: at the highest dose activity change, negative = inhibition, hits mostly inhibitors; calls by dose curve; tested in HEK293 cells; note: potency is the fitted concentration of half-maximal effect; nearly all actives have a fitted effect of over 50% in size
HCMV antiviral = blocks human cytomegalovirus replication | HFF cells, HCMV-luciferase reporter, 72 h; stronger effect = lower value | AID 1259415 | hit rate 4.5% among 410,000 | activity change, negative = inhibition, % at 57.5 µM; in the data active = activity change below about -60%; inconclusive = no clear call, values can overlap the other calls; inactive = above about -39%
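Human foreskin fibroblasts infected with luciferase-reporter HCMV at MOI 1 PFU/cell, compounds at two doses. Luciferase measured 72 h post infection; normalized to buffer-only basal and Salinomycin (10uM) controls.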
MARV entry inh = inhibitors of Marburg virus binding or cell entry | Marburg virus pseudotyped entry inhibition, cell reporter | Potency, µM (titrated, usually from 37.8 µM), inactives show at the top dose activity change, negative = inhibition, hits mostly inhibitors | hit rate 1.8% among 300,000; calls by dose curve; tested in HEK293 cells; note: potency is the fitted concentration of half-maximal effect
FMDV antiviral = foot and mouth disease virus antiviral activity. FMDV antiviral cell-based qHTS. Potency, µM (series often up to 57.9 µM), without a hit: at the top dose activity change, negative = inhibition, hits mostly inhibitors. hit rate 1.2% among 410,000. AID 1159524; calls by dose curve; tested in HEK293T cells; note: read-out not given here; potency is the fitted concentration of half-maximal effect; nearly all actives have a fitted effect of over 45% in size
Starred values were filed as active, the others as inactive; u = inconclusive; x = not tested or not shown; [ ] = another dose, or the depositor's remark. % is set by controls: 0 for no effect and ±100 for the full control effect.

SMILES | HCV inhibitor | Lassa entry inh | HCMV antiviral | MARV entry inh | FMDV antiviral
CC(C)(C)c1cc(C(C)(C)C)c2oc(=O)c(-c3nc4ccc(C(=O)O)cc4[nH]3)cc2c1 | x | -0.8%[46.1 µM] | 16.5 | x | -21.3%
C=C(c1ccc2nc(NC(=O)OC)[nH]c2c1)c1cccs1 | u | u | -88.4* | u | 11.9%
COc1ccc(-c2nc3cnc(N4CCN(C)CC4)nc3n(-c3ccc(OC)cc3)c2=O)cc1 | x | x | x | x | -10.2%
Cc1c(C(=O)C(=O)NCCC2=CCCCC2)c2ccccc2n1C | 17.7% | 12.3% | -62.0* | 4.1% | 20.1%
CCc1cccc(NC(=O)Nc2ccc(Oc3ccc4nc(NC(=O)OC)[nH]c4c3)cc2)c1 | x | 12.5µM* | x | x | x
COc1ccc(-c2cc(C(=O)N3CCN(C(c4ccccc4)c4ccccc4)CC3)no2)cc1 | 10µM* | u | -14.1 | u | -13.6%
C/C(=N\NC(=O)c1ccc(O)cc1)c1ccc2c(c1)Nc1ccccc1S2 | 10µM* | -12.9%[46.1 µM] | -29.4 | u | 0.0%
CCc1ccc(Cn2c(CNS(=O)(=O)c3ccc(F)c(Cl)c3)nc3cccnc32)cc1 | x | -4.1%[46.1 µM] | 21.1 | x | 69.2%
COc1cc2c(cc1NC(=S)Nc1ccccc1C)oc1ccccc12 | u | 7.1% | 21.1 | u | 25.0%
O=C(Cc1ccccc1)NC1CCN(Cc2ccccc2)CC1 | -20.7% | -2.7% | -62.4* | -9.2%[46.1 µM] | -10.6%
CC(C)c1ccc2c(c1)C(N1CCN(C)CC1)Cc1cccnc1S2 (centres undefined) | u | -9.6%[46.1 µM] | 4.0 | 11.2µM* | -21.0%
Cc1oc(-c2ccc(Cl)cc2)nc1CN1CCCC(C(=O)NCc2ccco2)C1 (centres undefined) | 12.6µM* | -1.0% | 19.2 | u | u
C[C@H](CO)N1C[C@H](C)[C@@H](CN(C)Cc2ccccc2)Oc2c(NC(=O)c3ccncc3)cccc2C1=O | u | x | -1.9 | x | 59.8%
C[C@]12CCC(=O)C=C1CCC1C2CC[C@@]2(C)C1CC[C@@H]2O (some centres undefined) | 10.7% | 6.6%[46.1 µM] | 93.9 | -13.4%[46.1 µM] | -7.3%
CCC(C(=O)Nc1ccc2c(c1)OCCO2)n1c(=O)[nH]c2ccccc2c1=O (centres undefined) | 9.3% | 22.3%[46.1 µM] | -73.2* | 15.2%[46.1 µM] | -1.8%
C=CCNc1nnc(S[C@@H]2CC(=O)N(c3ccc(OC)cc3)C2=O)s1 | x | x | x | -7.9% | x
CCCc1nn2c(=O)cc(COC(=O)c3ccc(NC(=O)c4cccs4)cc3)nc2s1 | x | 11.7%[46.1 µM] | -96.5* | x | -14.9%
Cc1ccc(CCNC(=O)CN2CCN(Cc3ccc(Cl)cc3)C2=O)cc1 | x | -3.3%[46.1 µM] | -28.6 | 1.2%[46.1 µM] | -12.6%
Cc1oc2c(c1C(=O)Nc1ccccc1Br)C1=NCCN1C=N2 | x | 10.5%[46.1 µM] | 12.9 | x | 44.1%
COc1ccc(C2=NCC(C)n3c2c2ccccc2[n+]3[O-])cc1 (centres undefined) | x | x | 14.2 | x | x
C=CC[C@]12CCc3sccc3C1N(c1ccc(C(=O)OCC)cc1)C2=O (some centres undefined) | u | x | 26.4 | x | u
CC(=O)Nc1ccc(OCC(=O)Nc2ccc(Cl)c(S(=O)(=O)N3CCOCC3)c2)cc1 | u | x | -71.2* | x | x
Cc1sc2ncn(CCn3cnc4sc(C)c(C)c4c3=O)c(=O)c2c1C | u | -15.3% | u | u | 20µM*
COc1cc(C(=O)Nc2ccc3c(c2)OCCO3)ccc1OC(F)F | u | -15.7% | 120.7 | u | -12.3%
Cc1ccc(S(=O)(=O)NCC(=O)NCc2ccncc2)cc1 | 2.4% | -4.9% | 21.0 | 14.6% | 0.0%
SMILES | HCV inhibitor | Lassa entry inh | HCMV antiviral | MARV entry inh | FMDV antiviral
N#CC1(NC(=O)CSc2nc3ccc([N+](=O)[O-])cc3s2)CCCCC1 | u | -7.1% | -80.9* | u | u
Cc1cc(=O)oc2c3c(cc(OCC(=O)NCc4cccnc4)c12)OC(C)(C)CC3 | u | x | 3.5 | x | -22.3%
CCC1CCCCN1S(=O)(=O)c1ccc2c(c1)CCN2C(=O)C1CCC1 (centres undefined) | u | u | -27.9 | u | u
COc1ccc(C(=O)/C=C/C(=O)N(CC(=O)NC2CCCCC2)Cc2cccs2)c(O)c1 | -15.9% | x | -99.7* | x | 6.31µM*
CCc1cccc(NC(=O)c2ccc(CNS(=O)(=O)c3ccc4c(c3)C(C)(C)C(=O)N4C)cc2)c1 | x | u | u | x | 22.4µM*
COc1ccc(-c2cc(C(=O)N3CCN(C(c4ccccc4)c4ccccc4)CC3)no2)cc1OC | u | -1.7% | 5.9 | u | -23.9%
